Measured potencies and affinities stand elsewhere. Inconclusive results are not listed. A number with no mark means an inactive call.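 Rule for the calls: active = signal loss from cell killing with fitted potency at or below twice the top valid dose; inconclusive = flat drop of 30 to 70%, or unreliable curve fit; inactive = opposite direction, flat within 30%, or weaker potency.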
test: viability loss in A549 lung cancer cells – cell-based, cherry-picks, 26 µM top dose, cytotoxicity control, dose response (AID 1053119); details: CellTiter-Glo ATP luminescence, 72 h; series mostly up to 26 µM; activity change, negative = cytotoxicity: at the top concentration;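 note: 0% = neutral control wells and -100% = 10 µM mitoxantrone wells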

Compound	activity change, negative = cytotoxicity
Cc1ccc(-c2nc3ncccc3o2)cc1NC(=O)c1ccco1	-0.724%
Cc1ccccc1S(=O)(=O)N1CC[C@H]2[C@H](CO)Nc3ccc(-c4ccc(C#N)cc4)cc3[C@H]21	-6.96%
CN(C)C(=O)c1ccc(-c2ccc3c(c2)[C@@H]2[C@@H](CCN2C(=O)c2ccc(F)cc2)[C@@H](CO)N3C)cc1	-30.3%
O=S(=O)(c1ccccc1F)N1CC[C@H]2[C@H](CO)Nc3ccc(-c4cccc(F)c4)cc3[C@H]21	-4.39% [at 23.5 µM]
N#Cc1ccc(-c2ccc3c(c2)[C@@H]2[C@@H](CCN2S(=O)(=O)c2cccc(F)c2)[C@H](CO)N3)cc1	-4.73%
COCC(=O)Nc1ccc2c(c1)C(=O)N(C)[C@@H]1CC[C@H](CC(=O)NCc3ccccc3Cl)O[C@H]1CO2	1.18%
O=C(Nc1cc(Sc2nc3ccccc3s2)cc([N+](=O)[O-])c1)c1ccccc1F	-8.23%
COC(=O)C[C@@H]1CC[C@@H]2[C@@H](COc3ccc(NC(=O)Cc4cccs4)cc3C(=O)N2C)O1	6.73%
COc1cccc(CN2CCN(C(=O)c3ccc(-c4ccccc4)cc3)CC2)c1OC	4.35%
Cc1c(NC(=O)c2ccc3nsnc3c2)cccc1[N+](=O)[O-]	-0.314%
O=C(Nc1ccccc1F)N1C[C@@H]2[C@H](c3ccccc31)[C@H](CO)N2C(=O)C1CCOCC1	8.24% [at 23.5 µM]
CO[C@H]1CN(C)C(=O)c2cc(NC(=O)Nc3cc(Cl)cc(Cl)c3)ccc2OC[C@H](C)NC[C@@H]1C	8.32%
COC(=O)C[C@H]1CC[C@@H]2[C@H](COc3ccc(NC(=O)Cc4cccs4)cc3C(=O)N2C)O1	2.92% [at 23.5 µM]
CCN1CCN(C(c2ccccc2)c2nnnn2Cc2ccccc2)CC1 (stereo not drawn)	-9.25%
C[C@H](CO)N1C[C@H](C)[C@@H](CN(C)Cc2ccc(-c3ccccc3)cc2)Oc2ccc(NC(=O)C3CCCCC3)cc2C1=O	-11.6%
CCC(C)(C)NC(=O)C(OC(=O)c1ccco1)c1ccccc1OC (stereo not drawn)	-3.54%
C[C@H](CO)N1C[C@H](C)[C@H](CN(C)C(=O)Nc2cccc3ccccc23)Oc2c(NC(=O)Nc3ccc(C(F)(F)F)cc3)cccc2C1=O	2.92%
Cc1cccc(N2CCN(S(=O)(=O)c3cn(C)cn3)CC2)c1C	-6.39%
C[C@@H](O)C#Cc1ccc2c(c1)O[C@@H](CN(C)C)[C@@H](C)CN([C@@H](C)CO)S2(=O)=O	1.66%

Compound	activity change, negative = cytotoxicity
CSc1ccccc1C(=O)C1CCCN(C(=O)CCc2cccnc2)C1 (stereo not drawn)	-5.79%
C[C@@H]1CN([C@@H](C)CO)C(=O)c2cc(NC(=O)C3CCCCC3)ccc2O[C@@H]1CN(C)Cc1ccc(-c2ccccc2)cc1	-4.93%
O=C(CCNS(=O)(=O)c1cccc2nonc12)NC1CCCc2ccccc21 (stereo not drawn)	10.4%
CO[C@H]1CN(C)C(=O)c2cc(NC(=O)Nc3ccc(Cl)c(Cl)c3)ccc2OC[C@@H](C)NC[C@H]1C	-12.1%
O=S(=O)(c1cccc(F)c1)N1CC[C@@H]2[C@H]1c1cc(-c3cccc(F)c3)ccc1N[C@@H]2CO	-7.69%
C[C@H](CO)N1C[C@H](C)[C@@H](CN(C)C(=O)c2cccc(F)c2)Oc2ncc(-c3ccccc3)cc2C1=O	-7.25%
C[C@@H]1CN([C@H](C)CO)C(=O)c2cc(NC(=O)C3CCCCC3)ccc2O[C@@H]1CN(C)Cc1ccc(-c2ccccc2)cc1	-12.1%
COc1ncccc1C(=O)NC1CCCc2c1cnn2-c1ccc(C)c(C)c1 (stereo not drawn)	-11.4%
COc1ccccc1CC(=O)OC(C)C(=O)Nc1ccc(S(=O)(=O)N2CCCCC2)cc1 (stereo not drawn)	24.9%
O=C(c1cccnc1)N1C[C@H]2[C@@H](c3ccccc31)[C@@H](CO)N2CC1CCCC1	-16.2%
CC(=O)Nc1cccc(-c2ccnc3c2CC(C)(C(=O)Nc2cccc(C(F)(F)F)c2)O3)c1 (stereo not drawn)	-20%
COc1ccc(CN(C2CCCC2)S(=O)(=O)c2ccc(-n3cnnn3)cc2)cc1OC	19%
COc1cccc(-c2ccc3c(c2)[C@H]2[C@H](CCN2S(=O)(=O)c2cccc(OC)c2)[C@@H](CO)N3)c1	-4.15%
NC(=O)C1=C[C@H](c2coc3ccccc3c2=O)C[C@H](OCCCCO)O1	7.67%
CCCc1cc(C(=O)OC)c(NC(=O)CCC(=O)O)s1	-7.87%
Cc1cc(C)n2ncc(C(=O)NCc3ccc(Cl)cc3)c2n1	-3.99%
C[C@H]1CN([C@@H](C)CO)C(=O)c2cc(NC(=O)CCCN(C)C)ccc2O[C@H]1CN(C)Cc1ccc(-c2ccccc2)cc1	6.67%
COc1cccc(-c2ccc3c(c2)[C@H]2[C@H](CCN2S(=O)(=O)c2cccc(OC)c2)[C@H](CO)N3)c1	-8.97%
O=C(NCCS(=O)(=O)N1CCN(c2ccc(F)cc2)CC1)c1ccc(Br)o1	-7.54%
